# Experimental data: PubChem BioAssay (NCI)
# This is part of a sample that, as a whole, favours compounds with a hit. Of some 83,000 tested, about 20% had one in any assay.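 Interpretation: 100, growth as untreated; towards 0, rising growth inhibition; 0, no net growth; 0 to -100, cell death. Compounds scoring below 10 were considered active.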 Unmarked numbers belong to inactive results. Calls of active or inactive are those of the source.
# How the values were obtained:
# Assay in all cases: NCI-60 one-dose screen, 48 h (100 = growth as untreated, 0 = no growth, -100 = all killed)
# Conditions in all cases: 10 µM unless noted
# [1] = system: DU-145 prostate
# [2] = system: K-562 leukemia
# [3] = system: MALME-3M melanoma
# [4] = system: MDA-MB-231 breast
# [5] = system: RXF 393 renal
# [6] = system: SF-268 CNS
# [7] = system: SF-295 CNS
# [8] = system: SF-539 CNS
# [9] = system: UACC-257 melanoma
# [10] = system: M14 melanoma
Compound,growth [1],growth [2],growth [3],growth [4],growth [5],growth [6],growth [7],growth [8],growth [9],growth [10]
COc1ccc2cc(C(=O)N3CCC([C@@H](C)C(=O)NCc4ccc5c(c4)OCO5)CC3)[nH]c2c1,60.5% [50 µM],77.2% [50 µM],44.2% [50 µM],34.1% [50 µM],-1.62% [50 µM] (active),32.9% [50 µM],48.1% [50 µM],41.1% [50 µM],77.8% [50 µM],65.2% [50 µM]
COC1C(O)CC(OC2CC(OC3CC(O[C@@H]4C(=O)c5c(cc6cc(OC7CC(OC8CC(O)C(O)C(C)O8)C(O)C(C)O7)c(C)c(O)c6c5O)CC4[C@H](OC)C(=O)C(C)=O)OC(C)C3O)OC(C)C2O)OC1C (stereo not given in full),10.4%,2.1% (active),-30.6% (active),6.75% (active),-56.3% (active),2.33% (active),0.867% (active),-20.8% (active),-23.4% (active),-34.4% (active)
N#Cc1ccccc1-c1ccc(CN2C(=O)S/C(=C\c3ccc(Br)cc3)C2=O)cc1,105%,93.8%,96.8%,95.9%,104%,99.4%,93.1%,99.7%,92.3%,98.2%
O=C(/C=C/C12c3ccccc3C(c3ccccc31)C1C(=O)NC(=O)C12)c1ccc(I)cc1 (stereo not given),43.2%,24.8%,86.1%,64%,46%,49.8%,78.5%,83.3%,60.5%,74%
O=C1O[C@@H](c2ccccc2Cl)[C@@H]2c3cc4c(cc3CCN12)OCO4,105%,87.5%,101%,97.2%,111%,93.2%,102%,107%,90.7%,105%
CNC(=O)NCC1OC(n2cnc3c(NC(=O)Nc4ccccc4)ncnc32)C2OC(=O)CC12 (stereo not given),110%,81.1%,100%,98.9%,-22.7% (active),99.7%,103%,104%,125%,105%
OC1CSSC1Cn1cnc2c(Nc3ccc(OCc4cccc(F)c4)c(Cl)c3)ncnc21 (stereo not given),-36.8% (active),-56.7% (active),-5.08% (active),-59.2% (active),42.3%,-41.5% (active),4.71% (active),-3.08% (active),26.6%,-81.1% (active)
CN(C)Cc1ccc(NC(=O)c2cncc(C#Cc3cnc(N)c4ncccc34)c2)cc1C(F)(F)F,64.1%,-26.1% (active),-6.72% (active),-68.6% (active),-49.1% (active),55.9%,76.4%,58.4%,36.9%,-54.7% (active)
O=C(Nc1cc(Cl)ccc1O)c1ccccc1Nc1ccnc(C(F)(F)F)c1,23.8%,0.85% (active),-0.18% (active),29.8%,25.7%,21.1%,46.3%,14.5%,26.8%,36%
O=C(Cc1ccc(/C=C/C(=O)c2ncc[nH]2)cc1)Nc1cc(F)c(F)c(F)c1,18.7%,18.3%,93.7%,41.4%,13.1%,58.3%,77.3%,5.66% (active),99.9%,85.2%
O=c1cc(-c2ccccc2)nc(SCc2nc3cc(Cl)c(Cl)cc3[nH]2)[nH]1,106%,88.8%,103%,102%,107%,101%,102%,94.3%,103%,104%
COc1ccc(-c2cc(-c3cc(OC)ccc3OC)nc(SCC(C)=O)c2C#N)cc1,73.7%,72.2%,92%,50.9%,-0.171% (active),65.8%,58.5%,64.9%,93.5%,69.8%
Cc1ccc2c(/C=C/C(=O)c3cc(CN4CCOCC4)c(O)c4nc(C)ccc34)cc(CN3CCOCC3)c(O)c2n1,-55.9% (active),1.93% (active),42.9%,11.5%,-74.5% (active),13.2%,23%,-29.4% (active),7.95% (active),-20.1% (active)
N#CSc1c[nH]c2ccc(/C=C/C(=O)/C=C(O)/C=C/c3ccc4[nH]cc(SC#N)c4c3)cc12,29%,-15.2% (active),20.7%,22.8%,9.89% (active),35.5%,57.3%,13.5%,25.9%,-5.11% (active)
COc1ccc(/C=C(\C(=O)NCc2cccnc2)S(=O)(=O)c2ccccc2)cc1OC,5.77% (active),8.68% (active),48%,22.8%,15.5%,29.1%,57.8%,15.3%,44.7%,28.8%
Cc1cc(O)c(=O)cc2c1C[C@H]1CC(C)(C)/C=C/C[C@]3(C)Oc4cc(=O)c(O)cc(C)c4C[C@H]3C[C@H](O)[C@@]1(C)O2,22.3%,1.9% (active),0.782% (active),13.5%,19.8%,18.5%,3.52% (active),6.95% (active),-6.56% (active),-34% (active)
Cc1ccc(S(=O)(=O)OC[C@]23CCC(C)(C)C[C@H]2C2=CC[C@@H]4[C@@]5(C)CCCNC(C)(C)[C@@H]5CC[C@@]4(C)[C@]2(C)CC3)cc1,37.9%,-20% (active),95.8%,45.6%,67.9%,69.6%,104%,74.8%,97.4%,80.7%
COc1ccc2cc(-c3nc4ccc(C)cn4c3NCc3ccco3)c(=O)[nH]c2c1,71.7%,74.3%,75.4%,49.6%,73.4%,71.6%,74.8%,65.5%,103%,86.8%
COC1/C=C/OC2(C)Oc3c(C)c(O)c4c(O)c(c(/C=N/N(c5ccccc5)c5ccccc5)c(O)c4c3C2=O)NC(=O)C(C)=C/C=C/C(C)C(O)C(C)C(O)C(C)C(OC(C)=O)C1C (stereo not given),90.1%,72.4%,111%,90.9%,-53.5% (active),80.7%,65.1%,89.8%,75.8%,95.7%
CN(C)c1ccc(/C=C2\C=C(c3nc4ccccc4s3)OC2=O)cc1,104%,83.8%,98.3%,73.9%,110%,98.6%,92%,104%,114%,101%
CCOC(=O)c1cnn(CC(C)O)c1NC(=O)NCc1ccccc1C(F)(F)F (stereo not given),105%,86.3%,101%,105%,111%,101%,92.6%,98.3%,89.7%,88.6%
Cc1cc(=O)oc2cc(Oc3nc(Br)cn4c(Br)cnc34)ccc12,75%,93.6%,46.9%,29.6%,44.2%,56.6%,99.9%,47.2%,89.1%,82.8%
Cc1ncc(C(=O)Nc2ccc(CN3CCN(C)CC3)c(C(F)(F)F)c2)cc1C#Cc1cnc(N)c2ccc(C#N)cc12,8.97% (active),-35.3% (active),-55.6% (active),-76.5% (active),-64% (active),16.7%,54.1%,-0.429% (active),-9.1% (active),-41.5% (active)
COc1ccc(C=Nc2c(C(=O)Nc3cccc(Cl)c3C)sc3nc(C)c(C(=O)/C=C/c4ccc(OC)cc4)cc23)cc1,14.7%,17.1%,44.4%,2.5% (active),-44.4% (active),29.9%,18.5%,-30.6% (active),55.6%,-3.16% (active)
Cn1c(=O)[nH]c(=O)c2nc3c(nc21)-c1ccccc1C3=O,104%,99%,102%,101%,99.3%,99.3%,97.7%,95.8%,102%,99.4%
COc1ccc(-c2nc(SCC(=O)Nc3nc4ccc(C)cc4s3)[nH]c(=O)c2C#N)cc1OC,114%,94.4%,103%,97.9%,113%,95.9%,96.4%,92.9%,103%,91.3%
